From publication PMC7862700, “An all-to-all approach to the identification of sequence-specific readers for epigenetic DNA modifications on cytosine” come the findings set out here.

Holding throughout (experiment): DAPPL (digital affinity profiling via proximity ligation, sequencing); 10 mM Tris-HCl pH 7.5, 50 mM NaCl, 1 mM DTT, 4% glycerol, room temperature, 30 min; GST-TFs on glutathione beads, 16-mer random dsDNA library, 0.1% formaldehyde crosslink after washing; high values mean tight binding
Common to all, as to settings: protein: recombinant; tags: N-terminal GST; dsDNA, one strand shown

One experiment addresses T1, ERF (Homo sapiens, UniProt P50548 1-548).
T1 sequence: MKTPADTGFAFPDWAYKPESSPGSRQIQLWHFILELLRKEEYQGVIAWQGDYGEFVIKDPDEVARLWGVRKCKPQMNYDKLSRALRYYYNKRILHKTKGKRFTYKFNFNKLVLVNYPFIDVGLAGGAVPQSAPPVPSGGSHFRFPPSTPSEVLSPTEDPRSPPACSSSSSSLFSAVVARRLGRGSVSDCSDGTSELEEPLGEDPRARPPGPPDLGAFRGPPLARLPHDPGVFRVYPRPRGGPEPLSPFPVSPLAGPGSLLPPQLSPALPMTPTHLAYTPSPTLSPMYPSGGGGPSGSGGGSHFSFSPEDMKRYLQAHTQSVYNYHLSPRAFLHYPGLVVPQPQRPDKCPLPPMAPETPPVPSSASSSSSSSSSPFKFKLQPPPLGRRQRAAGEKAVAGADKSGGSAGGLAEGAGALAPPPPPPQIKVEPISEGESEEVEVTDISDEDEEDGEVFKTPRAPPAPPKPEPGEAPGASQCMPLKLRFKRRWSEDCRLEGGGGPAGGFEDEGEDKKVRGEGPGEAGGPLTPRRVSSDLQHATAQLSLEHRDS
In short, it runs like this: (§1)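 Binding signal is each hexamer's read frequency for a factor divided by its frequency in the tag-only sample. The factors were GST-fused human transcription factors from yeast, captured on glutathione beads, DNA-barcoded and pooled with that sample. Pools were incubated with 200 nmole of a random double-stranded 16-mer DNA library in Tris/NaCl/DTT/glycerol buffer at room temperature for 30 min, then washed, crosslinked with 0.1% formaldehyde, proximity-ligated with BsaI/T4 ligase (1 h, 37 °C), PCR-amplified and sequenced on an Illumina NextSeq500.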

In another experiment the target is T2, ETV3L (Homo sapiens, UniProt Q6ZN32 1-361).
T2 sequence: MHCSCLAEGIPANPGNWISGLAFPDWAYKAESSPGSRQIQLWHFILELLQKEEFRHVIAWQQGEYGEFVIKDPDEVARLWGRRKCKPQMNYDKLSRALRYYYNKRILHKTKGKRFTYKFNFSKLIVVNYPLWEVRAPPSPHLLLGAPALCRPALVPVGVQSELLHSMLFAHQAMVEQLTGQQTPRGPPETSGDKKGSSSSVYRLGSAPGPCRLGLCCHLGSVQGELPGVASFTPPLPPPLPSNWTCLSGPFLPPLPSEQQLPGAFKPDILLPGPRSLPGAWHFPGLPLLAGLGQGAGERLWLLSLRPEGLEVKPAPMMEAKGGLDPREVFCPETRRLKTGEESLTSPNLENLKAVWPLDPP
In short, it runs like this:
as §1

For the next experiment, the target named is T3, ETS2 (Homo sapiens, UniProt P15036 1-469).
T3 sequence: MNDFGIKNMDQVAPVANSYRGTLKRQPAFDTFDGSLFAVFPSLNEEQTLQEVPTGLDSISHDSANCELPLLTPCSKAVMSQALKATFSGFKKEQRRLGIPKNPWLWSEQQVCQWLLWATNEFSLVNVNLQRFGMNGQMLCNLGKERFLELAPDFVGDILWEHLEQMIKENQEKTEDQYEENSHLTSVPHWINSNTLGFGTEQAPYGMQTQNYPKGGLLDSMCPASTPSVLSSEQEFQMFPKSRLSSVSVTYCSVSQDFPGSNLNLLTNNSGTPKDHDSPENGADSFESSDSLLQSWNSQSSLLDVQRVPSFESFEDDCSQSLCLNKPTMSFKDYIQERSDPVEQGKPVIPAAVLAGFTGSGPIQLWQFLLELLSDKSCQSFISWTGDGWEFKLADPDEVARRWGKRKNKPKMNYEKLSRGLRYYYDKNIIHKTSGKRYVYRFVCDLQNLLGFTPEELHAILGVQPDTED
In short, it runs like this:
as §1

Another experiment addresses T4, SPDEF (Homo sapiens, UniProt O95238 1-335).
T4 sequence: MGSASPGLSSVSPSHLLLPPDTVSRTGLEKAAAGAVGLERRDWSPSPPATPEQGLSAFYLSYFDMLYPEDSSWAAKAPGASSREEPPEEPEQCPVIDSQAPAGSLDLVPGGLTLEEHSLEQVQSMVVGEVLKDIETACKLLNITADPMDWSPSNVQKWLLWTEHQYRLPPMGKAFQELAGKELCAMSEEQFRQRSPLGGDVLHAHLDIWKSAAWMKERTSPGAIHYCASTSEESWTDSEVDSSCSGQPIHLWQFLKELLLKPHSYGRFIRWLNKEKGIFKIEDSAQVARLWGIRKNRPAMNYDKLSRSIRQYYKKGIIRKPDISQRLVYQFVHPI
The essentials:
as §1

The target of the next experiment is T5, ETV7 (Homo sapiens, UniProt Q9Y603 1-341).
T5 sequence: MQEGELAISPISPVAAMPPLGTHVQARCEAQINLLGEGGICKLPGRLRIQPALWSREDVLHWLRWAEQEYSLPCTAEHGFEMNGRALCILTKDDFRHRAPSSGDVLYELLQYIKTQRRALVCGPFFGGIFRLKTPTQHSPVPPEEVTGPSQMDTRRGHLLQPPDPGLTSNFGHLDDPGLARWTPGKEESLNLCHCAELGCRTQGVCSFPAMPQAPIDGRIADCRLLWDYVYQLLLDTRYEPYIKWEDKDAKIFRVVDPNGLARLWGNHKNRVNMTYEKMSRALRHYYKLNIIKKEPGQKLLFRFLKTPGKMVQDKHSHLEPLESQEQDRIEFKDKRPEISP
The essentials: as §1

In another experiment the target is T6, ELF5 (Homo sapiens, UniProt Q9UKW6-2 1-255).
T6 sequence: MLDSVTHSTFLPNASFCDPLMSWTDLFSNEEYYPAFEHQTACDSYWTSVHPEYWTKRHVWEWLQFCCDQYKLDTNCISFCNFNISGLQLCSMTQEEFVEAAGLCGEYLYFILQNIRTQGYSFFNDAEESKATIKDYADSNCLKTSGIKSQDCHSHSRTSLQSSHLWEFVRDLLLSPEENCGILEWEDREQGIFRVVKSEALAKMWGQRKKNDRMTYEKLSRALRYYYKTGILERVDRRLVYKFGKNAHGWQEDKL
In short, it runs like this:
as §1

Another experiment addresses T7, ETV3 (Homo sapiens, UniProt P41162-2 1-143).
T7 sequence: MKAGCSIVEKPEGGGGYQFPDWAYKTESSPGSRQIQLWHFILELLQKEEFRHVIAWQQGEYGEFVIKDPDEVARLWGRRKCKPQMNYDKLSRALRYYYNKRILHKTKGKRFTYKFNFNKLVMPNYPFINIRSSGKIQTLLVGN
In short, it runs like this:
as §1

For the next experiment, the target named is ETV6 (Homo sapiens, UniProt P41212 1-452). The essentials:
as §1

Chain of ETV6 (P41212 whole entry): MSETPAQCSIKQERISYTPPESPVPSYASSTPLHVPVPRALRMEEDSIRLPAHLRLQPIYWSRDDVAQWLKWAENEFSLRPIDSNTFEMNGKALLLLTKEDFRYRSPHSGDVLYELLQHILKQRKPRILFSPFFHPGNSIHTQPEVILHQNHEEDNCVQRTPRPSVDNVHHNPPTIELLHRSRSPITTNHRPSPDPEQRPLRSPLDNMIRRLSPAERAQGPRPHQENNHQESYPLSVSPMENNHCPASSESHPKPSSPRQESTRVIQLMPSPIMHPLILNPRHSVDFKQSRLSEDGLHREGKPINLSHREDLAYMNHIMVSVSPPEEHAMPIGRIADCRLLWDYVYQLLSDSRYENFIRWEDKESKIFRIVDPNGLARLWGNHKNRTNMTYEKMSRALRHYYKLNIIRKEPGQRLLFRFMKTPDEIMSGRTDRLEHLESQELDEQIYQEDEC

For TGCAAA, the binding signal in the experiment with ERF is 1.13 fold enrichment (6-mer frequency, TF over GST control); in the experiment with ETV3L it was 1.15 fold enrichment (6-mer frequency, TF over GST control); with ETS2, 1.05 fold enrichment (6-mer frequency, TF over GST control); in the experiment with SPDEF, 1.1 fold enrichment (6-mer frequency, TF over GST control); with ETV7, 1.09 fold enrichment (6-mer frequency, TF over GST control); in the experiment with ELF5, 1.05 fold enrichment (6-mer frequency, TF over GST control). In addition, the binding signal with ETV3 was 1.06 fold enrichment (6-mer frequency, TF over GST control); in the experiment with ETV6, 1.06 fold enrichment (6-mer frequency, TF over GST control).

With ATGGAC, the binding signal with ERF is 1.13 fold enrichment (6-mer frequency, TF over GST control); in the experiment with ETV3L, 1.21 fold enrichment (6-mer frequency, TF over GST control); with ETS2 it was 1.24 fold enrichment (6-mer frequency, TF over GST control); with SPDEF, 1.17 fold enrichment (6-mer frequency, TF over GST control); with ETV7 it was 1.02 fold enrichment (6-mer frequency, TF over GST control); in the experiment with ELF5 it was 1.13 fold enrichment (6-mer frequency, TF over GST control). Besides, the binding signal with ETV3 was 1.2 fold enrichment (6-mer frequency, TF over GST control); in the experiment with ETV6, 1.2 fold enrichment (6-mer frequency, TF over GST control).

In the case of TCTGTC, the binding signal in the experiment with ERF was 1.31 fold enrichment (6-mer frequency, TF over GST control); with ETV3L, 1.19 fold enrichment (6-mer frequency, TF over GST control); in the experiment with ETS2, 1.23 fold enrichment (6-mer frequency, TF over GST control); in the experiment with SPDEF, 1.15 fold enrichment (6-mer frequency, TF over GST control); with ETV7 it was 1.14 fold enrichment (6-mer frequency, TF over GST control); in the experiment with ELF5, 1.16 fold enrichment (6-mer frequency, TF over GST control). Further, the binding signal in the experiment with ETV3 was 1.05 fold enrichment (6-mer frequency, TF over GST control); with ETV6 it was 1.23 fold enrichment (6-mer frequency, TF over GST control).

Take GTACTA: the binding signal in the experiment with ERF was 1.21 fold enrichment (6-mer frequency, TF over GST control); with ETV3L, 1.05 fold enrichment (6-mer frequency, TF over GST control); with ETS2, 1.13 fold enrichment (6-mer frequency, TF over GST control); in the experiment with SPDEF, 1.1 fold enrichment (6-mer frequency, TF over GST control); in the experiment with ETV7 it was 1.09 fold enrichment (6-mer frequency, TF over GST control); with ELF5, 1.13 fold enrichment (6-mer frequency, TF over GST control). Further, the binding signal was 1.09 fold enrichment (6-mer frequency, TF over GST control) with ETV3 and 1.15 fold enrichment (6-mer frequency, TF over GST control) in the experiment with ETV6.

Consider ACCATA, for which the binding signal was 1.15 fold enrichment (6-mer frequency, TF over GST control) in the experiment with ERF; 1.25 fold enrichment (6-mer frequency, TF over GST control) in the experiment with ETV3L; 1.17 fold enrichment (6-mer frequency, TF over GST control) with ETS2; 1.17 fold enrichment (6-mer frequency, TF over GST control) with SPDEF; 1.11 fold enrichment (6-mer frequency, TF over GST control) with ETV7; 1.15 fold enrichment (6-mer frequency, TF over GST control) with ELF5. The binding signal with ETV3 is 1.19 fold enrichment (6-mer frequency, TF over GST control); in the experiment with ETV6, 1.16 fold enrichment (6-mer frequency, TF over GST control).

As for CCTACA, the binding signal with ERF is 1.23 fold enrichment (6-mer frequency, TF over GST control); with ETV3L, 1.35 fold enrichment (6-mer frequency, TF over GST control); in the experiment with ETS2, 1.19 fold enrichment (6-mer frequency, TF over GST control); with SPDEF, 1.17 fold enrichment (6-mer frequency, TF over GST control); with ETV7 it was 1.15 fold enrichment (6-mer frequency, TF over GST control); with ELF5, 1.41 fold enrichment (6-mer frequency, TF over GST control). Moreover, the binding signal with ETV3 was 1.29 fold enrichment (6-mer frequency, TF over GST control); in the experiment with ETV6 it was 1.29 fold enrichment (6-mer frequency, TF over GST control).
